# Data published in the supplement of paper PMC8728848.
# The entries come from a sample that favours the strongest signals as a whole.
# B1: SP15308C-bot-338-23-338 (Bacteroides ovatus) (protein)
# chain: DEWTDEQFKQLISFKTQPGGWGVTDVHVRYANSAKYTYNLPVLVSGSTDNTDDRLVSFSLRDDTLDILNFEKFGNRPELYFRELPQKYYSFPKELTIPAGQSHALLPIEFSLDGLDDSQKWALPLKVCEDANGTYAVNPRKYYRTAVLRPILFNEFSGRFSGSSLLGTMAGESDIKFSSTEIKLNVVTDSIVFFYAGQRTEDYEDRINYKVFLQFTGDKVDSKKDLYKMKIWAENEKLKFNSYSTPTYKVSSEMDATKTYLKHTYIVISDIDFDFVDYTSVPNYEIEYNMKGGLSVSRDLDTRKPDEDQGSDSKWW
# Experiments:
# Test in all cases: glycan array binding signal (z-score within array); higher = stronger binding
# Details in all cases: glycan notation: IUPAC condensed, linker removed
# [1] = target: GlcNAc(b1-2)[GlcNAc(b1-4)]Man(a1-3)[GlcNAc(b1-2)Man(a1-6)]Man(b1-4)GlcNAc(b1-4)GlcNAc
# Summary of the method: (§1)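 Glycan array data were curated from 3228 arrays in the Consortium for Functional Glycomics database and kept only where the protein sequence was available. Glycan names were converted to IUPAC-condensed notation, and columns mapping to the same glycan were averaged. The binding signal is a within-array Z-score, averaged across arrays of the same protein sequence at different concentrations or buffers and across linkers. Negative Z-scores can be read as non-binding.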
# [2] = target: GlcNAc(b1-2)[GlcNAc(b1-4)]Man(a1-3)[GlcNAc(b1-4)][GlcNAc(b1-2)[GlcNAc(b1-6)]Man(a1-6)]Man(b1-4)GlcNAc(b1-4)[Fuc(a1-6)]GlcNAc
# Summary of the method: as §1
# GlcNAc(b1-3)Gal = target: GlcNAc(b1-3)Gal
# Summary of the method: as §1
# [3] = target: GlcNAc(b1-3)Gal(b1-4)GlcNAc(b1-2)[GlcNAc(b1-3)Gal(b1-4)GlcNAc(b1-6)]Man(a1-6)[GlcNAc(b1-3)Gal(b1-4)GlcNAc(b1-2)Man(a1-3)]Man(b1-4)GlcNAc(b1-4)GlcNAc
# Summary of the method: as §1
# [4] = target: GlcNAc(b1-3)Gal(b1-4)GlcNAc(b1-3)Gal(b1-4)GlcNAc(b1-2)Man(a1-3)[GlcNAc(b1-3)Gal(b1-4)GlcNAc(b1-3)Gal(b1-4)GlcNAc(b1-2)Man(a1-6)]Man(b1-4)GlcNAc(b1-4)GlcNAc
# Summary of the method: as §1
# [5] = target: GlcNAc(b1-4)Gal(b1-4)GlcNAc
# Summary of the method: as §1
# [6] = target: GlcNAc(b1-4)GlcNAc(b1-4)GlcNAc
# Summary of the method: as §1
# [7] = target: GlcNAc(b1-6)Gal(b1-4)GlcNAc
# Summary of the method: as §1
# Man(a1-2)Man(a1-3)Man = target: Man(a1-2)Man(a1-3)Man
# Summary of the method: as §1
# [8] = target: Man(a1-2)Man(a1-6)[Man(a1-3)]Man(a1-6)[Man(a1-2)Man(a1-2)Man(a1-3)]Man
# Summary of the method: as §1
# [9] = target: Man(a1-3)[Man(a1-6)]Man(a1-6)[Man(a1-3)]Man
# Summary of the method: as §1
# MurNAc(b1-4)GlcNAc = target: MurNAc(b1-4)GlcNAc
# Summary of the method: as §1
# [10] = target: Neu5Ac(a2-3)Gal(b1-4)GlcNAc(b1-2)[Neu5Ac(a2-3)Gal(b1-4)GlcNAc(b1-4)]Man(a1-3)[GlcNAc(b1-4)][Neu5Ac(a2-3)Gal(b1-4)GlcNAc(b1-4)Man(a1-6)]Man(b1-4)GlcNAc(b1-4)GlcNAc
# Summary of the method: as §1
# [11] = target: Neu5Ac(a2-3)Gal(b1-4)GlcNAc(b1-2)[Neu5Ac(a2-3)Gal(b1-4)GlcNAc(b1-6)]Man(a1-6)[Neu5Ac(a2-3)Gal(b1-4)GlcNAc(b1-2)Man(a1-3)]Man(b1-4)GlcNAc(b1-4)GlcNAc
# Summary of the method: as §1
# [12] = target: Neu5Ac(a2-3)Gal(b1-4)GlcNAc(b1-3)Gal(b1-4)GlcNAc(b1-3)Gal(b1-4)GlcNAc(b1-2)Man(a1-3)[Neu5Ac(a2-3)Gal(b1-4)GlcNAc(b1-3)Gal(b1-4)GlcNAc(b1-3)Gal(b1-4)GlcNAc(b1-2)Man(a1-6)]GalNAc
# Summary of the method: as §1
# [13] = target: Neu5Ac(a2-3)Gal(b1-4)GlcNAc(b1-3)[Neu5Ac(a2-3)Gal(b1-4)GlcNAc(b1-6)]GalNAc
# Summary of the method: as §1
# [14] = target: Neu5Ac(a2-3)Gal(b1-4)[Fuc(a1-3)]GlcNAc(b1-3)Gal(b1-4)[Fuc(a1-3)]GlcNAc(b1-3)Gal(b1-4)[Fuc(a1-3)]GlcNAc
# Summary of the method: as §1
# [15] = target: Neu5Ac(a2-3)Gal(b1-4)[Fuc(a1-3)]GlcNAc(b1-3)GalNAc
# Summary of the method: as §1
# [16] = target: Neu5Ac(a2-3)[GalNAc(b1-4)]Gal(b1-4)GlcNAc
# Summary of the method: as §1
# [17] = target: Neu5Ac(a2-6)Gal(b1-4)GlcNAc(b1-2)Man(a1-6)[GlcNAc(b1-2)Man(a1-3)]Man(b1-4)GlcNAc(b1-4)GlcNAc
# Summary of the method: as §1
# [18] = target: Neu5Ac(a2-6)Gal(b1-4)GlcNAc(b1-3)Gal(b1-4)GlcNAc(b1-3)Gal(b1-4)GlcNAc(b1-2)Man(a1-3)[Neu5Ac(a2-6)Gal(b1-4)GlcNAc(b1-3)Gal(b1-4)GlcNAc(b1-3)Gal(b1-4)GlcNAc(b1-2)Man(a1-6)]GalNAc
# Summary of the method: as §1
# [19] = target: Neu5Ac(a2-6)Gal(b1-4)GlcNAc(b1-3)Gal(b1-4)[Fuc(a1-3)]GlcNAc(b1-3)Gal(b1-4)[Fuc(a1-3)]GlcNAc
# Summary of the method: as §1
# [20] = target: Neu5Ac(a2-8)Neu5Ac(a2-3)Gal(b1-4)Glc
# Summary of the method: as §1
# [21] = target: Neu5Gc(a2-3)Gal(b1-3)[Fuc(a1-4)]GlcNAc
# Summary of the method: as §1
# [22] = target: Neu5Gc(b2-6)Gal(b1-4)GlcNAc
# Summary of the method: as §1
binder,measurement,setting,value
B1,glycan array binding signal (z-score),[1],-0.931
same,glycan array binding signal (z-score),[2],-0.818
same,glycan array binding signal (z-score),GlcNAc(b1-3)Gal,-0.756
same,glycan array binding signal (z-score),[3],0.124
same,glycan array binding signal (z-score),[4],2.87
same,glycan array binding signal (z-score),[5],-0.205
same,glycan array binding signal (z-score),[6],-0.098
same,glycan array binding signal (z-score),[7],-0.182
same,glycan array binding signal (z-score),Man(a1-2)Man(a1-3)Man,0.722
same,glycan array binding signal (z-score),[8],-0.109
same,glycan array binding signal (z-score),[9],0.294
same,glycan array binding signal (z-score),MurNAc(b1-4)GlcNAc,-0.64
same,glycan array binding signal (z-score),[10],-0.025
same,glycan array binding signal (z-score),[11],0.382
same,glycan array binding signal (z-score),[12],0.621
same,glycan array binding signal (z-score),[13],-0.252
same,glycan array binding signal (z-score),[14],-0.739
same,glycan array binding signal (z-score),[15],3.23
same,glycan array binding signal (z-score),[16],-0.753
same,glycan array binding signal (z-score),[17],-0.62
same,glycan array binding signal (z-score),[18],2.46
same,glycan array binding signal (z-score),[19],-0.639
same,glycan array binding signal (z-score),[20],-0.032
same,glycan array binding signal (z-score),[21],0.492
same,glycan array binding signal (z-score),[22],0.812
